VP16 counter: counter-screen for ROR gamma inhibitors: Gal4-VP16 reporter. actives 3.5% (n = 310,000). Potency, µM (highest dose often 53.6 µM), inactives show at the highest dose activity, negative = inhibition, usual class: inhibitors. AID 2546. Drosophila S2 Gal4-VP16 UAS-luciferase, luminescence, 20 h;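 also: Gal4-VP16 expression switched on by copper sulfate through the metallothionein promoter; potency is read from the fitted curve at half-maximal effect; nearly all actives have a fitted effect of over 50% in size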
LDHA inh: blocks human lactate dehydrogenase A | AID 1347041 | purified LDHA, NADH/diaphorase-resazurin fluorescence; active compounds read low | actives 0.15% (n = 480,000) | activity change, % (values are at about 110 or 230 µM) | P00338; in the data active = activity change below about -30%; inconclusive = mostly about -25% to -30%;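 also: plate controls were DMSO wells for no effect and wells without enzyme for full effect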
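Resorufin fluorescence (ex540/em590), read at 0 and 20 min after diaphorase/resazurin addition, reports the NADH left after a 5 min room-temperature reaction of 2 nM human LDH5 with 0.06 mM NADH and 0.2 mM pyruvate.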
IL-1B inflam inh: inhibitors of inflammasome signaling (IL-1 beta secretion); AID 743279; activity change, % at 57.5 µM; actives 4.7% (n = 360,000); THP-1 LPS/ATP IL-1B secretion, AlphaLISA, 16 h; active compounds read low; in the data active = activity change below about -50%; inconclusive = mostly about -30% to -49%
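Secreted IL-1B measured by AlphaLISA bead assay after 16 h compound exposure of THP-1 cells; compounds (final up to 57.5 uM) added 1 h before LPS (250 ng/mL) and ATP (1.25 mM) stimulation; lower signal means less secretion.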
RORg inh: inhibitors of mouse ROR gamma transcriptional activity; actives 5.4% (n = 310,000); P51450; Potency, µM (titrated, usually from 53.6 µM), for the others: at the top dose activity change, negative = inhibition, hits mostly inhibitors; Drosophila S2 Gal4-RORgamma UAS-luciferase reporter, 20 h; also: potency is read from the fitted curve at half-maximal effect; nearly all actives have a fitted effect of over 60% in size
Target sequence (P51450 whole entry, looked up, the tested form may be a part): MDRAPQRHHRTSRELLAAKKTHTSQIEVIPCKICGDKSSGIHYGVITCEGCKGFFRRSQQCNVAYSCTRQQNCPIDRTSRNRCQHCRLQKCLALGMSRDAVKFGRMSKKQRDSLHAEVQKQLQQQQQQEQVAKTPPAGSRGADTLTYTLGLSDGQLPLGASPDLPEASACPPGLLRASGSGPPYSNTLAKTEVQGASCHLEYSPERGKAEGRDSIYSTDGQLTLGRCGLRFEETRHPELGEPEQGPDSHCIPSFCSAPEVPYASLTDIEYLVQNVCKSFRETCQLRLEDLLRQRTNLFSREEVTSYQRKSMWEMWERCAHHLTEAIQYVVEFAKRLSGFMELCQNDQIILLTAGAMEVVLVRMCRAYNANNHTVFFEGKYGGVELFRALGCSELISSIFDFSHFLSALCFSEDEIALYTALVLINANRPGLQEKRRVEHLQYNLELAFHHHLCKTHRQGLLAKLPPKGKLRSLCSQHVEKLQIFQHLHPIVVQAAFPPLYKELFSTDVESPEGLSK
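In this cell-based reporter format, copper sulfate (700 uM final) drives Gal4–ROR gamma fusion expression from a metallothionein promoter in Drosophila Schneider cells; compounds preincubated 1 hr, reporter read after 20 hr at ambient temperature.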
TDP1 cell CPT: growth inhibition of DT40 Tdp1-/-;hTDP1 cells with camptothecin (screen for TDP1 inhibitors); AID 686979; chicken DT40 Tdp1-/-;hTDP1 cells + 20 nM CPT, ATP luminescence, 48 h; actives 12% (n = 420,000); Potency, µM (top dose mostly 46.2 µM), for the others: at the top dose activity change, negative = growth inhibition, usual class: inhibitors; also: potency is read from the fitted curve at half-maximal effect; nearly all actives have a fitted effect of over 55% in size
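Chicken DT40 Tdp1-/- cells stably complemented with human TDP1 were seeded at 400 cells/well in medium containing 20 nM camptothecin, exposed to pin-transferred compounds, and grown at 37 °C for at least 48 hr. Viability was read as ATP luminescence.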
DT40 TDP1 no CPT: qHTS for Inhibitors of human tyrosyl-DNA phosphodiesterase 1 (TDP1): qHTS in cells in absence of CPT; DT40 Tdp1-/- hTDP1 cells, no CPT, ATP luminescence, 48 h; Potency, µM (titrated, usually from 46.2 µM), for the others: at the highest dose activity change, negative = growth inhibition, hits mostly inhibitors; actives 15% (n = 420,000); also: potency is read from the fitted curve at half-maximal effect; nearly all actives have a fitted effect of over 55% in size
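Seeded 400 DT40-hTDP1 cells/well (vehicle DMSO, no 20 nM CPT); pinned compounds; ≥48 hr at 37 °C; CellTiter-Glo luminescence as viability measure.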
The depositor's hits bear a star; i = inactive; ? = inconclusive; nt = no result given; [ ] = remark or other dose. Shown are actives, neighbours in structure and some others; about 18% of the full set was active somewhere. Unless noted, calls follow the shape of the dose curve; as a rule, active = well fitted curve in the direction sought with a large enough effect; inconclusive = small, poorly fitted or top-dose-only effect, or another doubt; inactive = no such curve, though single readings can be large; an effect the other way counts as inactive or inconclusive. Unless noted, % is scaled to controls: 0 for no effect and ±100 for the full control effect.

SMILES	VP16 counter	LDHA inh	IL-1B inflam inh	RORg inh	TDP1 cell CPT	DT40 TDP1 no CPT
COc1ccnc(Oc2cccc(C(F)(F)F)c2)c1C(=O)N/C=N/OCc1ccccc1F	8.3%	2.0	-58.5*	12.2%	?	20.6µM*
Cc1[nH][nH]c(=O)c1C(c1ccc(O)c(Br)c1)c1c(C)[nH][nH]c1=O	-12.3%	5.7	-73.3*	5.5%	-26.9%	?
CCCCCCCn1c(SCCC(=O)O)nc2c1c(=O)[nH]c(=O)n2C	nt	-1.5	nt	nt	nt	nt
CC1CCCN(C(=O)c2ccc3c(=O)n(C4CCCC4)c(=S)[nH]c3c2)C1 (configuration not stated)	-14.3%[10 µM]	-8.3	-16.0	9.9%	20.6µM*	?
Cc1cc(C)c(C)c(S(=O)(=O)Nc2ccccc2C(=O)NCCCN2CCOCC2)c1C	5.9%	3.4	-1.1	5.0%	?	?
O=c1[nH]c(SCc2n[nH]c(=S)n2-c2ccccc2)nc2ccccc12	6.5%	-4.8	13.6	-34.2%	-12.3%	3.3%
Cc1ccc(S(=O)(=O)Cc2noc(CCC(=O)NCc3ccc(Cl)cc3)n2)cc1	nt	7.0	nt	nt	nt	nt
CCC(C)N(CC(=O)Nc1cccc(C)c1C)C(=O)CCl (configuration not stated)	-18.1%	3.0	-110.5*	-42.2%	?	2.31µM*
COc1ccc(Cc2cnc(N)nc2N)cc1OC	0.1%	-1.1	nt	3.6%	?	?
Cc1ccc(-n2cc(-c3ccccc3)c3c(N4CCCCC4)ncnc32)cc1	nt	0.8	nt	nt	20.6µM*	23.1µM*
COc1cc(Cl)c(C)cc1NC(=O)Cc1ccc(OC)c(OC)c1	-11.2%	-3.4	-21.2	28.8%	-28.3%	14.6µM*
O=C(Nc1ccc(F)c(Cl)c1)c1ccc(Cl)cc1N1CCCC1=O	nt	-1.3	nt	nt	nt	nt
C=CCn1c(C)cc(C(=O)Cn2ncc(Cl)c(Cl)c2=O)c1C	?	-3.5	-102.4*	?	5.8µM*	4.11µM*
O=c1[nH]c(CSc2nnnn2-c2ccc(Cl)cc2)nc2ccccc12	-6.1%	-4.1	54.1	-35.6%	-27.4%	?
CCN1C(=O)C(CC(=O)Nc2ccc(OC)cc2)N(CCc2ccccc2)C1=S (configuration not stated)	-2.5%	-3.3	-75.7*	20.7%	4.5%	-20.4%
O=C(COc1cccc2ccccc12)Nc1nc2ccccc2[nH]1	11.2µM*	1.3	22.9	10µM*	?	?
C=CCNC(=S)N/N=C/c1cn(-c2ccccc2)nc1-c1ccc(OC)cc1	1.26µM*	-4.7	7.8	0.708µM*	-27.5%	9.2µM*
COc1ccc(OC)c(-c2cnc(OC(C)(C)C)nc2OC(C)(C)C)c1	-17.1%	3.6	71.8	?	20.6µM*	8.2µM*
COc1ccc(OC)c(NC(=O)CCN2CCN(C/C=C/c3ccccc3)CC2)c1	3.9%	-8.8	0.0	-6.3%	?	?
O=C(c1ccc(Cl)cc1)C1CCCN(Cc2cccn2-c2ccccn2)C1 (configuration not stated)	1.3%	-4.5	-80.4*	-10.0%	9.2µM*	?
Brc1ccc(COc2cccc3cccnc23)cc1	nt	2.1	-15.9	nt	-17.3%	-11.4%
COc1ccccc1-n1c(-c2ccccc2)cn2c3c(=O)[nH]c(=O)n(C)c3nc12	nt	-3.5	nt	nt	nt	nt
COC(=O)c1ccc(C2C(C#N)=C(N)Oc3cc(N)ccc32)cc1 (configuration not stated)	13.7%	2.2	-13.6	-15.4%	0.92µM*	-2.8%
CCOc1ccc(S(=O)(=O)Nc2ccc(C(=O)N3CC(C)OC(C)C3)cc2)cc1 (configuration not stated)	nt	-1.1	7.9	nt	?	-21.9%
CC(C)/C(O)=C1/C(=O)OC(c2ccoc2)[C@@]2(C)C(O)C(O)[C@@]34OC5(C)OC67CC(C)(C(O)[C@@]6(O)C(O)[C@@]3(O5)C12)C(CC(=O)O)[C@@]74C (some centres not stated)	16.7%	nt	nt	23.9%	10.2%	-4.5%
SMILES	VP16 counter	LDHA inh	IL-1B inflam inh	RORg inh	TDP1 cell CPT	DT40 TDP1 no CPT
O=C(Cn1c2ccccc2c2nc3n(c(=O)c21)CCS3)N1CCCC1	3.5%	-1.5	?	-11.3%	-8.2%	1.9%
O=C(Sc1cccc2cccnc12)c1ccccc1Cl	nt	4.2	nt	nt	nt	nt
COc1cccc(C(=O)C2COC(=O)C2)c1 (configuration not stated)	nt	3.3	nt	nt	nt	nt
C(=C\c1ccnc2ccccc12)/c1ccc(-[n+]2cc[n+](-c3ccc(/C=C/c4ccnc5ccccc45)cc3)cc2)cc1	nt	2.4	nt	nt	5.62µM*	5.01µM*
CN(C)c1ccc(O)c2c1CC1CC3[C@@H](N(C)C)C(=O)C(C(N)=O)=C(O)[C@]3(O)C(=O)C1=C2O (some centres not stated)	2.0%	35.1	-8.2	-5.8%	8.2µM*	3.66µM*
CC(=O)Nc1ccc(C2=NNC(=NCC3CCCO3)SC2)cc1 (configuration not stated)	-3.0%	-0.7	4.9	?	?	?
CC(=O)Nc1cc(-c2cccc(C(=O)N(C)C)c2)cn2c(-c3ccc(F)cc3)cnc12	nt	5.9	nt	nt	?	?
Nc1nc2ccccc2n1C(=O)c1ccccc1	5.01µM*	-0.7	8.8	0.631µM*	?	18.4µM*
COc1ccc(C(C)(C)C)cc1-c1csc(N)n1	nt	-0.2	nt	nt	nt	nt
CS(=O)(=O)NCC1CCCN(C(=O)c2ccc3ccccc3n2)C1 (configuration not stated)	nt	-0.6	nt	nt	nt	nt
Cc1ccc(S(=O)(=O)N2C[C@@H]3[C@H]4CC[C@H](C4)[C@@H]3[C@@H](C)[C@@H]2c2ccco2)cc1	nt	-2.2	69.7	nt	?	?
CCCCCC(=O)Nc1nc(C)c(-c2csc(Nc3ccc(Cl)cc3)n2)s1	2.9%	-3.0	-6.2	9.6%	?	13µM*
O=C(NN1C(=O)c2cc(Br)ccc2NC1c1cc(Br)cc(Br)c1O)c1ccncc1 (configuration not stated)	7.94µM*	1.4	70.4	5.01µM*	6.1%	0.0%
O=C(O)c1ccc(/C=C/C(=O)c2nc3ccccc3s2)cc1	nt	9.0	nt	nt	nt	nt
Fc1ccc(NC(=S)Nc2ccc(F)c(Cl)c2)cc1Cl	-22.7%	-2.7	-77.2*	1.78µM*	23.1µM*	13µM*
COc1cc(OC)cc(OCC(O)Cn2cnc3cc(C)c(C)cc32)c1 (configuration not stated)	-8.6%	0.9	-5.1	30.4%	?	16.4µM*
COc1cc(COc2ccc3c(C)c(Cc4ccccc4)c(=O)oc3c2C)cc(OC)c1OC	-4.3%	-4.3	37.5	16.8%	20.6µM*	18.4µM*
